This note sets out measurements from PubChem BioAssay (NCATS).

Inconclusive results are not listed. Active and inactive are the calls of the source. Unless noted, the call rests on the fitted dose curve; in most records, active means well fitted curve in either direction with a large enough effect (not every such curve was filed as active); inconclusive means small, poorly fitted or top-dose-only effect, or another doubt; inactive means flat fitted curve, though single readings scatter.

Assay [1] addresses Lysosomal acid glucosylceramidase (Homo sapiens) (UniProt P04062). In words: Glucocerebrosidase-p2 (AID 348; in the data active means potency below about 10 µM; further: potency means the concentration at half of the fitted maximal effect). The note with it: purified GBA, blue fluorogenic substrate, 40 min. The gist of the method: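 Compounds titrated from 0.6 nM upwards against 0.2 nM enzyme in pH 5.9 citric acid/KH2PO4, taurocholate, tween-20; blue fluorogenic substrate 80 uM, 40 min room temperature, stopped and read Ex 365/Em 440 for AC50.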

Assay [2] is described as follows: AP1 Signaling Pathway (AID 357).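 Further: ME-180 reporter cells stimulated with EGF at its EC50 level; on the % scale 0 is the no-effect control and ±100 the full control effect.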 The note with it: ME-180 AP-1-bla reporter, EGF-induced, beta-lactamase ratio, 5 h; at 7.69 µM (top of the series) unless noted. The gist of the method: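 Beta-lactamase reporter under AP-1 response element, ME-180 background. Stimulus: EC50 EGF. Compound exposure 5 h, 37 °C. Detection: CCF4, 2.5 h RT, 460/530 nm. Values: AC50 from titration.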

The nature of assay [3]: NFAT Signaling Pathway (AID 444).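 Further: carbachol stimulus at about its EC50 of 1 µM final; on the % scale 0 is the no-effect control and ±100 the full control effect.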 Conditions: Jurkat NFAT-bla M1, carbachol, beta-lactamase ratio, 5 h; at 7.69 µM (top of the series) unless noted. The gist of the method:
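Read-out: CCF4 FRET ratio (460 nm/530 nm) after 1 h RT dye loading, used for %activity and AC50 from titration series. Cells: Jurkat NFAT-β-lactamase/M1 line, treated with compound plus 1 uM carbachol for 5 h, 37 °C.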

The nature of assay [4]: Stat Signaling Pathway (AID 446).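 Further: ME-180 cervical cancer cells given 40 pM IL-6 alongside compound; SIE-controlled beta-lactamase reporter measured as 460/530 nm FRET emission ratio; on the % scale 0 is the no-effect control and ±100 the full control effect.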 Conditions: ME-180 SIE beta-lactamase reporter, IL-6 stimulated, 5 h; at 7.69 µM (top of the series) unless noted. The gist of the method:
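ME-180 cells carrying a SIE-driven beta-lactamase reporter are stimulated with 40 pM IL-6 for 5 h at 37C in the presence of compound. The 460/530 nm FRET substrate ratio is read after 2.5 h at RT. Data are normalised to 300 pM IL-6 and to 125 nM JAK inhibitor controls.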

In assay [5] the target is Glucocorticoid receptor (Homo sapiens) (UniProt P04150). The assay is described as follows: GR-EFC Redistribution (AID 451; calls by dose curve; further: potency means the concentration at half of the fitted maximal effect). The note with it: CHO-K1 GR-EFC translocation, beta-gal luminescence, 2 h. The gist of the method:
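Translocation of GR-ED fusion to nuclear EA restores b-gal, read by luminescence after 1 h room-temperature detection. Engineered CHO-K1 biosensor cells, 1,000/well, exposed 2 h at 37 C to titrations up to 46 uM final.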

Assay [6] addresses Mitogen-activated protein kinase 10 (Mus musculus) (UniProt Q61831). The assay is described as follows: JNK3 AlphaScreen Assay (AID 530).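 Further: kinase came from lysate of stimulated human HepG2 cells; signal reports phosphorylation of biotinylated GST-cJun 1-79 at Ser73 with 10 µM ATP; on the % scale 0 is the no-effect control and ±100 the full control effect.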 The note with it: JNK3 lysate, c-Jun phosphorylation; series mostly up to 57.1 µM. The gist of the method: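 Compound titrations were preincubated 15 minutes at room temperature with substrate, antibody and pre-activated JNK3-containing HepG2 lysate. Reactions were started with 10 uM ATP and stopped with EDTA-containing bead buffer for AlphaScreen detection.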

The target in assay [7] is 3',5'-cyclic-AMP phosphodiesterase 4B (Homo sapiens) (UniProt Q07343). The assay is described as follows: qHTS Assay for Inhibitors of PDE-IV (AID 607; active means well fitted activation curve with a large enough effect in the main read-out, with a control signal flat, not every such curve was filed as active; further: % of control where 0% means no effect). The note with it: HEK293 ACTOne CNG channel cells, membrane potential fluorescence; series mostly up to 22.9 µM. The gist of the method:
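HEK293 ACTOne cells with CNG channel (1000/well), endogenous PDE4; membrane potential dye, compounds up to 22.9 uM final. Fluorescence Ex 535/Em 590; RO 20-1724 (100 uM final) as reference.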

The target in assay [8] is Cytochrome P450 3A4 (Homo sapiens) (UniProt P08684). The assay is described as follows: qHTS Assay for Activators of Cytochrome P450 3A4 (AID 885; active means well fitted curve in the direction sought with a large enough effect; an effect the other way counts as inactive or inconclusive; further: nearly all actives have a fitted effect of over 65% in size). Conditions: recombinant CYP3A4, Luciferin-PPXE luminescence, 60 min; series mostly up to 57.1 µM. The gist of the method: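 Human CYP3A4 (20 nM) with Luciferin-PPXE at 25 uM (its KM) in 200 mM KPO4; 10 min compound preincubation, then NADPH regeneration and 60 min reaction at RT. Luciferin read by luminescence; normalized to 57 uM ketoconazole full inhibition.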

The nature of assay [9]: qHTS Assay for Lipid Storage Modulators (AID 1519; calls by dose curve). Conditions: Drosophila S3 cells, BODIPY lipid droplet/cell ratio, laser cytometry, cells loaded with oleic acid; for activity change, negative = inhibition: at 57.5 µM (top of the series). The gist of the method:
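Cells seeded at 5,000 per well were treated with compounds over a concentration series and loaded with oleic acid (400 uM, as added). Lipid droplet fluorescence (488 nm excitation, 500-530 nm channel) was read by laser-scanning cytometry and normalized to 20 uM Triacsin C.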

Assay [10] can be described thus: Primary qHTS for small molecule stabilizers of the endoplasmic reticulum resident proteome: Secreted ER Calcium Modulated Protein (SERCaMP) assay (AID 1508630; active means well fitted curve in the direction sought with a large enough effect; an effect the other way counts as inactive or inconclusive; further: on the % scale 0 is the no-effect control and ±100 the full control effect). Conditions: SH-SY5Y GLuc-SERCaMP (Gaussia luciferase released on ER calcium loss) secretion, thapsigargin, luminescence; series mostly up to 38.4 µM. The gist of the method:
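GLuc-SERCaMP-expressing SH-SY5Y cells, pretreated 16 h with compound, are challenged with thapsigargin to empty ER calcium stores; after 4 h, coelenterazine is added directly to the medium and luminescence is imaged.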

Assay [11] is described as follows: qHTS Assay for Identification of Small Molecule Agonists for Hypoxia Response Element Signaling Pathway (AID 914; active means well fitted activation curve with a large enough effect in the signal ratio, with a control signal flat, not every such curve was filed as active; the % refers to the signal ratio; further: potency means the concentration at half of the fitted maximal effect; on activation: % of control where 0% means no effect). Conditions: ME-180 (cervical carcinoma) HRE-bla reporter, beta-lactamase ratio, CoCl2, 17 h; activation: stronger effect = higher value. The gist of the method:
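Compounds in a titration series were added to ME-180 reporter cells alongside an EC50 level of CoCl2. After 17 hours, beta-lactamase activity was read as the 460nm/530nm emission ratio of CCF4, giving AC50 values.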

Assay [12] deals with Glucocorticoid receptor (Homo sapiens) (UniProt P04150). The assay is described as follows: GR-GFP Redistribution (AID 450;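 active means compounds whose dose series gives a full or clear partial fitted curve of increased nuclear translocation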; further: potency means the concentration at half of the fitted maximal effect). The note with it: U2OS GR-GFP nuclear translocation, laser cytometry, 2 h.
The target of assay [13] is Cytochrome P450 2C9 (Homo sapiens) (UniProt P11712). The assay is described as follows: qHTS Assay for Inhibitors and Substrates of Cytochrome P450 2C9 (AID 883; active means well fitted curve in the direction sought with a large enough effect; an effect the other way counts as inactive or inconclusive; further: on the % scale 0 is the no-effect control and ±100 the full control effect; nearly all actives have a fitted effect of over 60% in size). The note with it: recombinant CYP2C9, luciferin-H luminescence, 60 min; series mostly up to 57.1 µM. The gist of the method: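 Turnover of Luciferin-H (100uM, KM) by 10nM human CYP2C9 was measured over 60 min at 37C with NADPH regeneration; inhibitors and some substrates reduce luminescence. Data normalized to sulphaphenazole 57uM.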

The mark [14] stands for this setting: measured here: cell count channel max response.
[15] abbreviates: measured here: lipid channel max response.

3',5'-cyclic-AMP phosphodiesterase 4B (Homo sapiens), sequence (Q07343 whole entry, looked up): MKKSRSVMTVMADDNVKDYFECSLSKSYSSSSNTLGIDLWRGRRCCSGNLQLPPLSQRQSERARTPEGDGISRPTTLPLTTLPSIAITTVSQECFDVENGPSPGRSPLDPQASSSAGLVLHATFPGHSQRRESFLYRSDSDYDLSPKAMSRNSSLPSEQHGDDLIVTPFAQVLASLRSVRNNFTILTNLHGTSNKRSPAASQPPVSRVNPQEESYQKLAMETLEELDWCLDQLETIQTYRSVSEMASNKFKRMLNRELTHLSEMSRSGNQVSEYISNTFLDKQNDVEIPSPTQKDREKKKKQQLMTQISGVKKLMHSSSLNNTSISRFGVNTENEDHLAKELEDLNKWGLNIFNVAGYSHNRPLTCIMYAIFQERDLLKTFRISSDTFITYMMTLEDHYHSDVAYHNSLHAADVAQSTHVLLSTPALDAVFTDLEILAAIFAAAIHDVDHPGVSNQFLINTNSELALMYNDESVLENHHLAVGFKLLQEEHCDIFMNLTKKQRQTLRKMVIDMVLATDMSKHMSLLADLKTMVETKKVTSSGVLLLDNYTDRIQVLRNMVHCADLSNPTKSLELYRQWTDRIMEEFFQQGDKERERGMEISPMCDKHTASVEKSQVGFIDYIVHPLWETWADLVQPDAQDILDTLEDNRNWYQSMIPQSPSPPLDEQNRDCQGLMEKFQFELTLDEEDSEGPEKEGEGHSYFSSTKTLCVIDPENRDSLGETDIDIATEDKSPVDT
Lysosomal acid glucosylceramidase (Homo sapiens), sequence (P04062 whole entry, looked up): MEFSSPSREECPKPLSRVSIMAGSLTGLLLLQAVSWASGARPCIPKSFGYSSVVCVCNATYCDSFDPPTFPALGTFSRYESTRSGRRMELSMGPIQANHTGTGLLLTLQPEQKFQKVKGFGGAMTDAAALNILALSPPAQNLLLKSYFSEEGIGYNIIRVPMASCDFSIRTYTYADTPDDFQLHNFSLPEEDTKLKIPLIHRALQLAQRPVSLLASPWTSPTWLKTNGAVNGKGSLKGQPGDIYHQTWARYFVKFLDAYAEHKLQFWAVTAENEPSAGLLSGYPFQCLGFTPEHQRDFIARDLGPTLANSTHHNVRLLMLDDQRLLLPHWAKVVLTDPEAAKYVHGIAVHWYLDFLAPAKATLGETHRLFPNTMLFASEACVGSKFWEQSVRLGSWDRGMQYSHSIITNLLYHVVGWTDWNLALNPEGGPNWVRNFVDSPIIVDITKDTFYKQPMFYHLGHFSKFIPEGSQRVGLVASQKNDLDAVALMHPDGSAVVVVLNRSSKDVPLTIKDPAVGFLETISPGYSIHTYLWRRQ
Glucocorticoid receptor (Homo sapiens), sequence (P04150 whole entry, looked up, the tested form may be a part): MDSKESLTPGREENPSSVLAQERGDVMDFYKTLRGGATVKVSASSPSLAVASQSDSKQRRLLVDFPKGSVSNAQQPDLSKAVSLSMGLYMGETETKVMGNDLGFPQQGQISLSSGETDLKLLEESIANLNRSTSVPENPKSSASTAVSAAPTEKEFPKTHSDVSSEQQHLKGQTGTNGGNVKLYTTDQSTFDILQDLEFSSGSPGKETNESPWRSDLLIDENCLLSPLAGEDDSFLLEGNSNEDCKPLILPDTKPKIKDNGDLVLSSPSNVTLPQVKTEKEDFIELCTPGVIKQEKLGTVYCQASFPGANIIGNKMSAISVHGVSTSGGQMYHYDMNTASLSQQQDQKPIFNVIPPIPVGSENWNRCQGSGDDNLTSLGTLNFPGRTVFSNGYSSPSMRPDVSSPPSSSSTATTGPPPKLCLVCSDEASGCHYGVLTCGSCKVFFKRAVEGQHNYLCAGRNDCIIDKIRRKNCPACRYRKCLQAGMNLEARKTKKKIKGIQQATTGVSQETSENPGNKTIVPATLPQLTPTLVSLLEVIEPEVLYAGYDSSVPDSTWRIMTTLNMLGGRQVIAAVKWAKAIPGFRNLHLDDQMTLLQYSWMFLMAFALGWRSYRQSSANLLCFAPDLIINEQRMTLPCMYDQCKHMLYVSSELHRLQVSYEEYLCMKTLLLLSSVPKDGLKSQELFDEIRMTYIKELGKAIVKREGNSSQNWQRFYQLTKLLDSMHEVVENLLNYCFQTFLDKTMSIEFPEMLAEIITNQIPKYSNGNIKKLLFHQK
Cytochrome P450 3A4 (Homo sapiens), sequence (P08684 whole entry, looked up): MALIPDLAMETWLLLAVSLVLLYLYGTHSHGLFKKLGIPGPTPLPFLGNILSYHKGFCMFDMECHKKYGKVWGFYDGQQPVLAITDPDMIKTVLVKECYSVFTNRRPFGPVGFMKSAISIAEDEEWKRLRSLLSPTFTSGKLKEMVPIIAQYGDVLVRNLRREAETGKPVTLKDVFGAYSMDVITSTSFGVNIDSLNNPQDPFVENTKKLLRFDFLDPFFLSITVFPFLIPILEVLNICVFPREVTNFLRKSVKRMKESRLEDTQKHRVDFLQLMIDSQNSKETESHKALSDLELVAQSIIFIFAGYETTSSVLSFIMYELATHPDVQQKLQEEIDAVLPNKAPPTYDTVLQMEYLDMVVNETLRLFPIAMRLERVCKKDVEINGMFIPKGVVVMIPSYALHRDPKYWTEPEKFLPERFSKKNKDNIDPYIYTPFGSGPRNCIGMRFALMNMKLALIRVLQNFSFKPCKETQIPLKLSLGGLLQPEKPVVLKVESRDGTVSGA
Cytochrome P450 2C9 (Homo sapiens), sequence (P11712 whole entry, looked up): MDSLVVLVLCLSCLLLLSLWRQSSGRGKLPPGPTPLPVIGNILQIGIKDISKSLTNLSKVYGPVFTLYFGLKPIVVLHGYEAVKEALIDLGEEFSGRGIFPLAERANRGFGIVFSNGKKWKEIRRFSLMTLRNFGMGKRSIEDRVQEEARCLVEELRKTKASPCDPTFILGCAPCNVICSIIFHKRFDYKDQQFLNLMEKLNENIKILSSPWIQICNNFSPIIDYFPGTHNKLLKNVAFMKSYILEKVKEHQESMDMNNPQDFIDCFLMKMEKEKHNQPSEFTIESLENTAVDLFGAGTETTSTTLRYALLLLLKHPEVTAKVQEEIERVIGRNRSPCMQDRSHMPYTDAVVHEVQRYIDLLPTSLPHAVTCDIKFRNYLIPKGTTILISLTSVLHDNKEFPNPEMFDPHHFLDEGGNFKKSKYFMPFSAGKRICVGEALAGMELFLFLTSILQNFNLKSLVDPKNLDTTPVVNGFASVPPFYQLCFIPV

For the molecule `O=S(=O)(c1ccccc1)N1CCC2(CCN(c3ccc(-c4ccccc4)cc3)CC2)CC1`, the Potency in assay [1] is > 11.4 µM (inactive); in [5], > 46 µM (inactive). In addition, the activity change, negative = inhibition in assay [2] was 1.76% (inactive); in [3] it was 11.9% (inactive); in [9] it was 5.32% (inactive). Further, the activity, negative = inhibition in assay [4] was -10.3% (inactive). The Potency entry in assay [6], in assay [7] and in [8] was “inactive” in each case. The figures for the max response in assay [9] (setting [14]) and in assay [9] (setting [15]) were 18.6% and 22.9%, respectively. Besides, the outcome in [10] was inactive.

Consider `CC(=O)N1CCC2(CC1)CCN(c1ncccn1)CC2`, for which the Potency was > 11.4 µM (inactive) in [1] and > 46 µM (inactive) in assay [5]. Besides, the activity change, negative = inhibition in assay [2] is -16.8% (inactive); in assay [3], -1.48% (inactive); in assay [9], 4.77% (inactive). Further, the activity, negative = inhibition in assay [4] is 10.5% (inactive). Further, the Potency result in [6] and in assay [7] was “inactive” in each case. Besides, the max response in [9] (setting [14]) came to 8.06%; in assay [9] (setting [15]) it was 17.2%. In assay [10], the result was inactive.

In the case of `CC(=O)N1CCC2(CC1)CN(C(=O)Nc1cccc(C#N)c1)C2`, the results for the Potency in assay [1] and in assay [5] were > 11.4 µM (inactive) and > 46 µM (inactive), respectively. In addition, the activity change, negative = inhibition in [2] is -2.26% (inactive); in assay [3] it was 4.7% (inactive); in assay [9] it was 2.51% (inactive). For the same molecule, the activity, negative = inhibition in assay [4] is 11.4% (inactive). Also, the Potency result in assay [6] and in assay [7] was “inactive” in each case. Besides, the max response in assay [9] (setting [14]) was -2.48%; in [9] (setting [15]), 1.82%. Besides, the outcome in [10] was inactive.

Turning to `CC(C)CN1CC[C@@]2(CCCN(C(=O)c3ccco3)C2)C1`, the Potency was > 11.4 µM (inactive) in assay [1] and > 46 µM (inactive) in [5]. In addition, the activity change, negative = inhibition was -7.86% (inactive) in assay [2], 7.22% (inactive) in assay [3] and 3.8% (inactive) in assay [9]. Moreover, the activity, negative = inhibition in assay [4] was -2.85% (inactive). For the same molecule, the Potency entry in [6], in assay [7] and in assay [8] was “inactive” in each case. The max response came out at 3.5% in assay [9] (setting [14]) and 8.53% in assay [9] (setting [15]). Moreover, the result in [10] was inactive.

`CS(=O)(=O)N1CCC2(CCCN(c3cccc(-c4ccccc4)c3)C2)CC1`: the Potency in [1] is > 11.4 µM (inactive); in assay [5], > 46 µM (inactive). Moreover, the activity change, negative = inhibition in assay [2] is -13.4% (inactive); in [3], 0.269% (inactive); in [9], -12% (inactive). In assay [4], the activity, negative = inhibition was -0.955% (inactive). Further, the Potency result in [6] and in assay [7] was “inactive” each time. In addition, the activation in [11] was -18.3% (inactive). Also, the figures for the max response in assay [9] (setting [14]) and in [9] (setting [15]) were 12.1% and -3.01%, respectively. Moreover, in assay [10], the outcome was inactive.

Turning to `CC(C)NC(=O)N1CC[C@@]2(CCCN(C(=O)c3ccncc3)C2)C1`, the Potency in assay [1] is > 11.4 µM (inactive); in assay [5], > 46 µM (inactive). Moreover, the activity change, negative = inhibition in assay [2] was -20.1% (inactive); in assay [3] it was 16.9% (inactive); in assay [9] it was 0.271% (inactive). Besides, the activity, negative = inhibition in assay [4] is -4.77% (inactive). The Potency entry in [6] and in assay [7] was “inactive” throughout. Moreover, the figures for the max response in assay [9] (setting [14]) and in [9] (setting [15]) were -1.86% and 0.996%, respectively. In addition, the outcome in assay [10] was inactive.

`COc1ccc(Oc2ncc3nc(-c4cn(C)c5ccccc45)c(=O)n(CCC#N)c3n2)cc1`: the Potency in assay [1] was > 11.4 µM (inactive); in assay [12], > 9.22 µM (inactive); in assay [5], > 46 µM (inactive); in assay [11] it was 3.16 µM (active). Further, the values for the activity change, negative = inhibition in assay [2], in assay [3] and in [9] were -1.79% (inactive), -2.24% (inactive) and -4.32% (inactive), respectively. Further, the Potency entry in [6], in [7] and in assay [13] was “inactive” throughout. For the same molecule, the max response was determined as 27.8% in assay [9] (setting [14]) and 26.1% in assay [9] (setting [15]). Also, in assay [10], the outcome was inactive.
